# RTF Ca sens act: increases calcium sensitivity of human cardiac regulated thin filaments. P19429+P45379. IANBD-labeled TnC RTF fluorescence at EC20 calcium; 0% EC20 calcium, 100% full calcium. activation, % at 7.2 µM. 340,000 compounds, 0.24% hits;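 active = activation above the mean over all tested compounds plus 3 SD, cut at about 30% in these data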;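 note: rise in fluorescence read as greater calcium sensitivity of cardiac thin filaments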
# Cardiac RTF inh: cardiac RTF calcium desensitization | P19429+P45379 | IANBD-labeled cardiac RTF, Ca2+ fluorescence | inhibition, % at 7.15 µM | 340,000 compounds, 0.12% hits | AID 493244;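 active = inhibition above the mean inhibition of all tested compounds plus 3 SD, cut at about 17% in these data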;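 note: assay run at fixed EC70 calcium of 1.6 mM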
# Keap1 Nrf2 FP: inhibitors of human Keap1-Nrf2 protein-protein interaction. AID 504523. Q14145. 340,000 compounds, 0.15% hits. Keap1 Kelch-Nrf2 peptide fluorescence polarization, 1536-well. inhibition, % at 9.4 µM; in the data active = inhibition above about 12%;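 note: human Keap1 Kelch domain with fluorescein labeled Nrf2 9mer peptide probe; 0% = neutral control wells and 100% = peptide positive control; higher means more block of Keap1 binding to Nrf2 peptide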
# E coli Lon inh: inhibitors of E. coli Lon protease; P0A9M0; purified E. coli Lon protease, fluorescence polarization; inhibition, % at 7.94 µM; 360,000 compounds, 0.42% hits; AID 602123; in the data active = inhibition above about 13%, passing the limit was not always enough;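 note: 0% = enzyme with probe and DMSO and 100% = no enzyme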
# EBV gp42 inh: EBV gp42 inhibition. Q1HVG2. inhibition, % (tested at 21.74 µM). Fluorescence polarization binding assay, mP read-out. 220,000 compounds, 0.42% hits; in the data active = inhibition above about 50%
# C-LANA FP: blocks KSHV LANA C-terminal domain binding to DNA. MBP-C-LANA/FAM-LBS DNA binding, fluorescence polarization. inhibition, % at 9 µM. 340,000 compounds, 0.078% hits;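 active = highest replicate inhibition at or above 60% at 9 µM, even if other replicates fall short; inactive = all replicates below 60% inhibition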;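 note: 0% = neutral control wells and 100% = 4 µM acridine orange control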
# RTF Ca inh conf: cardiac RTF calcium sensitivity inhibition, confirmation | shares compounds with Cardiac RTF inh | reconstituted cardiac thin filaments, calcium sensitivity fluorescence | inhibition, % at 7.15 µM | 360 compounds, 8% hits | AID 504635; in the data active = inhibition above about 18%
# DNA intercal 2: DNA intercalation in C-LANA counter-screen; AC50, µM (series often up to 35 µM), inactives show top-dose activity change, negative = inhibition; shares compounds with C-LANA FP; Acridine orange-DNA displacement, fluorescence polarization; AID 588364; 20 tested, under 10 active;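 active = signal drop with an AC50 no more than ten times the top valid dose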
# Keap1 TSA: Keap1 (human) Kelch domain binding | Keap1 Kelch thermal shift, delta Tm; hits give high values | 400 compounds, 8% hits | max delta Tm, degrees C | AID 651823 | shares compounds with Keap1 Nrf2 FP; in the data active = max delta Tm above about 0.48 degrees C
# Sypro dye melt: dye artifact in Keap1 thermal shift counter-screen | shares compounds with Keap1 Nrf2 FP | Sypro Orange dye-only thermal melt, no protein, delta Tm; top dose 26 µM | delta Tm, degrees C (no concentration beside the values) | 140 tested, under 10 active | AID 651858;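 active = at highest dose tested, delta Tm positive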
# eLon confirm: E. coli Lon inhibition confirmation | shares compounds with E coli Lon inh | purified E. coli Lon, fluorescence polarization | inhibition, % at 7.94 µM | 1,400 compounds, 31% hits | AID 602230; in the data active = inhibition above about 16%;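 note: 0% = enzyme with probe and DMSO and 100% = no enzyme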
# An asterisk follows results filed as active; / = not tested or not shown. In the library only some 0.98% were active in any assay of this set; here they are far more common.
SMILES,RTF Ca sens act,Cardiac RTF inh,Keap1 Nrf2 FP,E coli Lon inh,EBV gp42 inh,C-LANA FP,RTF Ca inh conf,others
CC(C)(C)S(=O)N1Cc2cc(C(=O)NCc3ccc4c(c3)OCO4)nc(-c3cccc(-c4ccccc4)c3)c2[C@@H]1CCO (some centres not stated),/,/,/,-1,/,/,/,
Cc1ccc(NS(=O)(=O)c2ccc3c(c2)oc(=O)n3C)cc1,-5,4,-2,-8,/,-1,/,
O=C(Cc1cccc(NC(=O)C2CCCN(C(=O)CCc3ccccc3)C2)c1)Nc1ccc(C(=O)N2CCCCC2)cc1 (configuration not stated),0,-9,-7,-11,/,1,/,
O=c1ccc2cc3c4c(c2o1)CCCN4CCC3,129*,-245,38*,80*,129*,46,/,Keap1 TSA=-0.17;eLon confirm=22*
CCOC(=O)Cn1c(=O)c(-c2ccccc2N)nc2ccccc21,-2,-8,-3,-9,-11,0,/,
CCCC(=O)N1CCC1(C)C(=O)Nc1cc(OC)c(OC)c(OC)c1 (configuration not stated),/,/,/,-1,/,/,/,
O=C(Cc1ccc(NC(=O)C2CCCN(C(=O)C3CCC3)C2)cc1)Nc1ccc(C(=O)N2CCOCC2)cc1 (configuration not stated),-9,-11,-1,-10,/,2,/,
Cc1ccc(CS(=O)Cc2ccc(C(=O)NCc3ccc(OC(C)C)cc3)o2)cc1 (configuration not stated),3,27*,-3,10,/,2,-1,
CN(C)CCCN1C(=O)C2CCc3[nH]c4ccccc4c3C2C1=O (configuration not stated),6,19*,0,24*,1,4,-4,eLon confirm=-2
CCOc1ccc(-c2nnc(NC(=O)Cc3cc(OC)c(OC)c(OC)c3)o2)cc1,0,-3,-3,-6,/,-2,/,
CCC(=O)Oc1ccc2c(c1)O/C(=C\c1ccco1)C2=O,/,/,10,30,32,58,/,DNA intercal 2=-9%
C[C@@H]1CN([C@H](C)CO)C(=O)CCCn2nncc2CO[C@H]1CN(C)C(=O)NC1CCCCC1,/,/,/,-13,/,/,/,
CC(C)C(C(=O)O)N1C(=O)/C(=C/C=C/c2ccco2)SC1=S (configuration not stated),-39,83*,13*,-1,6,107*,40*,Keap1 TSA=0.91*
CC1=NN(c2cccc(C(=O)O)c2)C(=O)/C1=C\C=C\c1ccco1,-36,35*,7,-8,18,92*,11,DNA intercal 2=9%
O=C1CCCc2c1cnc1ncnn21,-6,18*,0,-4,-12,0,-3,
O=C(CCCNC(=O)c1ccc(Cl)cc1)Nc1nccs1,1,-6,-3,4,/,1,/,
COC(=O)c1ccccc1NC(=O)CCS(=O)(=O)c1ccc(Br)cc1,-1,3,-4,3,75*,48,/,DNA intercal 2=5%
COc1cc(C(=O)Nc2ccc(N3CCN(C(=O)c4ccc(C)cc4)CC3)cc2)cc(OC)c1OC,-3,-6,-2,1,/,1,/,
COc1ccc2nc(SCC(=O)N3CCCCC3)c(C#N)cc2c1,-1,5,7,-6,-16,1,/,
O=C(O)c1cccc(N/N=C/c2ccc(OC(F)(F)F)cc2)c1,-2,1,3,-4,/,1,/,
Cc1c(-n2cc(C(=O)c3cc(F)ccc3O)cc(C#N)c2=O)c(=O)n(-c2ccccc2)n1C,1,-8,-5,-27,-2,1,/,
Cc1ccc(Nc2nc(N)nc(CN3CCN(C)CC3)n2)cc1,-2,18*,3,4,-14,0,-6,
CSc1ccc(/C=N/Nc2cccc(C(=O)O)c2)cc1,-14,26*,1,9,19,78*,5,DNA intercal 2=6%
O=C(O)C1Nc2ccc(Br)cc2C2C=CCC12 (configuration not stated),-38,60*,7,0,/,69*,6,DNA intercal 2=3%
NS(=O)(=O)c1cc(C(=O)NC2CCSc3ccccc32)ccc1Cl (configuration not stated),-53,31*,20*,18*,/,90*,4,Keap1 TSA=-0.14;Sypro dye melt=-27;eLon confirm=17*
SMILES,RTF Ca sens act,Cardiac RTF inh,Keap1 Nrf2 FP,E coli Lon inh,EBV gp42 inh,C-LANA FP,RTF Ca inh conf,others
CC(OC(=O)c1cccc(O)c1)C(=O)N(C)Cc1ccccc1 (configuration not stated),0,-12,-3,7,/,-1,/,
NC(=O)c1ccccc1NC(=O)c1ccc2c(c1)OCO2,-2,-5,-3,1,/,0,/,
CCN1/C(=C/c2ccc3ccccc3[n+]2CC)C=Cc2ccccc21,-12,17*,-16,-6,-60,-11,6,
CCOc1ccccc1-c1nc(-c2ccc(NC(=O)Cc3ccccc3OC)cc2)no1,1,18*,1,-1,-11,-1,-4,
O=S(=O)(O)c1ccc(O)c2cc(Nc3ccccc3)ccc12,-48,105*,25*,3,/,120*,50*,Keap1 TSA=0.97*
O=C(O)CCCCCn1c(SCC(=O)c2ccc(O)c(O)c2)nc2ccsc2c1=O,2,5,0,6,5,14,/,DNA intercal 2=-3%
CCOC(=O)c1ccc(NC(=S)N(CCCN2CCN(C)CC2)Cc2cccs2)cc1,-1,-5,1,-5,-13,-4,/,
O=C1/C(=C/c2ccco2)Oc2c1ccc(O)c2CN1CCCCC1,2,-6,-2,-15,51*,66*,/,DNA intercal 2=30µM*
C[C@@H]1CN([C@@H](C)CO)C(=O)c2cc(NC(=O)c3ccccc3)ccc2O[C@@H](C)CCCCO[C@@H]1CN(C)Cc1ccc(C(F)(F)F)cc1,/,/,/,-1,/,/,/,
Cc1ccc(CSc2nnc(SCC(=O)N/N=C/C=C/c3ccccc3[N+](=O)[O-])s2)cc1,8,21*,-4,13,-20,3,-5,
O=C(Nc1ccccn1)c1cc2cc([N+](=O)[O-])ccc2s1,-1,-3,1,-4,10,0,/,
CC1(C(=O)NS(=O)(=O)Cc2cccc(Cl)c2)CCN1C(=O)CCc1cccs1 (configuration not stated),/,/,/,-5,/,/,/,
O=C(O)C1Nc2c(Cl)cc(Cl)c(Cl)c2C2C=CCC12 (configuration not stated),-3,2,-1,-13,/,1,/,
C[C@H](CO)N1C[C@H](C)[C@@H](CN(C)Cc2ccc(C(=O)O)cc2)Oc2ccc(NS(=O)(=O)c3cn(C)cn3)cc2C1=O,3,12,-1,5,/,6,/,
OC(CN1c2ccccc2Sc2ccccc21)Cn1nnc2ccccc21 (configuration not stated),-1,21*,-1,9,0,1,-8,

# Screens: PubChem BioAssay, several laboratories
